# High-throughput results deposited in PubChem by National Center for Advancing Translational Sciences (NCATS).
# HPGD inh: qHTS Assay for Inhibitors of HPGD (15-Hydroxyprostaglandin Dehydrogenase). 15-hydroxyprostaglandin dehydrogenase [NAD(+)] (Homo sapiens), P15428. actives 4.3% (n = 150,000). AID 894, 2007. purified HPGD, NADH fluorescence kinetic, PGE2 substrate. Potency, µM, for the others: at the top dose activity change, negative = inhibition, most hits filed as inhibitors; note: potency is the fitted concentration of half-maximal effect
#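 20 nM HPGD preincubated 15 min at room temperature with compound in 50 mM Tris-HCl pH 8, 0.01% Tween 20. Started with 1 mM NAD+ and 30 uM prostaglandin E2; NADH fluorescence (360/450 nm) read 5 times over 30-s intervals, last minus first.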
# ALDH1A1 inh: qHTS Assay for Inhibitors of Aldehyde Dehydrogenase 1 (ALDH1A1) | Potency, µM (top dose mostly 75.3 µM), without a hit: at the highest dose activity, negative = inhibition, actives largely listed as inhibitors | Aldehyde dehydrogenase 1A1 (Homo sapiens), P00352 | Purified ALDH1A1, NADH fluorescence, propionaldehyde substrate | actives 7.3% (n = 220,000);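 note: potency is the fitted concentration of half-maximal effect; plate controls were no enzyme wells and a reference inhibitor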
# Target sequence (P00352 whole entry, looked up): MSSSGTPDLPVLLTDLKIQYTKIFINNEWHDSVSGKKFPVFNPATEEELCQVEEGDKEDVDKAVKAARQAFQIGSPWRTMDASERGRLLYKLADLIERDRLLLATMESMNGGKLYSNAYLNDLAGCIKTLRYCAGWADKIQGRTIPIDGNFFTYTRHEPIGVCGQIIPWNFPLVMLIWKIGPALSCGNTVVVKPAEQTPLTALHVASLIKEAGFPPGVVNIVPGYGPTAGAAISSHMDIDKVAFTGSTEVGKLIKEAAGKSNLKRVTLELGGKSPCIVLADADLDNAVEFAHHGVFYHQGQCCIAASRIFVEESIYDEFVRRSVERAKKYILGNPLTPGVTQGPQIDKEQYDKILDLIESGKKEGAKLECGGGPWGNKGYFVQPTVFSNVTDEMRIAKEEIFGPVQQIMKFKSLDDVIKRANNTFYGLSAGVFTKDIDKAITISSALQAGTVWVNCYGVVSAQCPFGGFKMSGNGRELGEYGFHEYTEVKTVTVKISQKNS
# PNC inhibitor: High Content Assay for Compounds that inhibit the Assembly of the Perinucleolar Compartment | PC3M PTB-GFP, PNC prevalence imaging, 16 h; active compounds read low | activity change (PNC), negative = inhibition, % at 10 µM | actives 3.1% (n = 140,000);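 active = readout at or below -70, meaning at least 70% loss of cells showing the perinucleolar compartment, a nuclear body marking cancer cells; inconclusive = readout between -30 and a set limit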;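 note: plate controls were DMSO wells for no effect and camptothecin positive control wells for full effect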
#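 Read-out is percentage of cells bearing a perinucleolar compartment, from automated 20x imaging of fixed, Hoechst-stained PC3M PTB-GFP cells. Cells were seeded 4 h, then exposed 16 h to compound (23 nl of library stock) in duplicate plates.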
# KDM4E inh: qHTS Assay for Inhibitors of Human Jumonji Domain Containing 2E (JMJD2E). JMJD2E catalytic domain, FDH-coupled NADH fluorescence (FDH is formaldehyde dehydrogenase). Potency, µM (highest dose often 57.1 µM), without a hit: at the top dose activity change, negative = inhibition, most hits filed as inhibitors. actives 1.6% (n = 230,000);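 note: potency is the fitted concentration of half-maximal effect; 0% = wells with enzyme and -100% = buffer wells without enzyme; nearly all actives have a fitted effect of over 50% in size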
# Numbers without * were called inactive; ? = inconclusive; / = no result given; [ ] = dose if it differs, or a comment. The list is not random: actives were taken first. Their share in the collection is about 11%. Unless noted, calls come from the whole dose curve; as a rule, active = well fitted inhibition curve with a large enough effect (not every such curve was filed as active); inconclusive = small, poorly fitted or top-dose-only effect, or another doubt; inactive = no such curve, though single readings can be large or run the other way. Unless noted, % is set by controls: 0 for no effect and ±100 for the full control effect.
SMILES,HPGD inh,ALDH1A1 inh,PNC inhibitor,KDM4E inh
COc1ccccc1OCCC(=O)OCC(=O)Nc1cc(S(=O)(=O)N(C)C)ccc1Cl,/,3.16µM*,/,-16.3%
CCC(C)(C)NC(=O)/C=C/c1cnc2ccccc2n1,-19.6%,1.7%,-14.2,-17.4%
Cc1ccc(C)c(NC(=S)c2ccc3ccccc3n2)c1,-3.8%,4.5%,-24.3,4.6%
CCOC(=O)c1c(COc2ccccc2)oc2ccc(O)cc12,-2.9%,-4.8%,?,-7.7%
CCCn1c(SCc2ccccc2)nc2c1c(=O)[nH]c(=O)n2C,?,?,-17.3,-5.2%
O=C(NCCCN1CCCC1)c1ccc(Cn2c(=S)[nH]c3ccc(Br)cc3c2=O)cc1,/,22.4µM*,/,7.5%
COc1cc2c3c(c1)C(C)CC(C)(C)N3C(=O)C2=O (centres undefined),/,0.141µM*,/,11.7%
COc1ccccc1-n1c(-c2ccc(Cl)cc2)c[nH]c1=S,/,?,/,-20.4%
CS(=O)(=O)N1CCN(c2ccc([N+](=O)[O-])c(NCc3cccnc3)c2)CC1,/,-7.9%,/,2.4%
Cc1ccc(C2=[N+]([O-])C3(CCCCC/C3=N\O)N(O)C2(C)C)o1 (centres undefined),-14.5%,28.2µM*,-11.2,-16.5%
Cc1c(NC(=O)c2cccc(NS(C)(=O)=O)c2)c(=O)n(-c2ccccc2)n1C,/,/,/,4.3%
CN(c1ccccc1)c1ccc(/C=C/[N+](=O)[O-])cc1,31.6µM*,8.91µM*,7.1,2.6%
COc1ccc(C(=O)CNc2ccccc2C#N)cc1,/,?,/,-5.2%
O=C(Cn1c2ccccc2c(=O)c2ccccc21)Nc1cccc(F)c1,?,?,-25.6,?
Cn1c(=O)oc2cc(S(=O)(=O)N3CCCC3)ccc21,-11.4%,-6.3%,7.2,3.4%
C/C(=N/OCO/N=C(/C)c1ccc(F)cc1)c1ccc(F)cc1,-15.9%,-16.0%,-104.3*,-0.3%
N#CC1=C(S)N(c2ccc(F)cc2)C2(CCCCC2)NC1=O,/,-2.3%,/,-5.2%
CCOC(=O)c1c(NC(=O)COc2cccc3c2CCN(C)C3=O)sc2c1CCC2,?,20µM*,?,?
CCCN(CCC)C(=O)CSc1nc2n[nH]c(C)c2c(=N)n1-c1ccc(OCC)cc1,/,3.16µM*,?,-6.5%
O=C(CSc1ccc2c(c1)OCCO2)NCc1ccco1,25.1µM*,14.1µM*,-9.7,1.1%
c1ccc(Sc2ncccn2)nc1,/,-10.5%,/,-9.1%
Cc1cc(-n2c(C)cc(C(=O)COc3ccc([N+](=O)[O-])cc3)c2C)no1,/,-5.3%,/,15.4%
COC(=O)[C@H](Cc1ccccc1)NC(=O)O[C@@H]1C(=O)c2cc(OC)ccc2O[C@H]1c1cccc(OC)c1,-19.6%,20µM*,/,?
CC1=CC(C)(C)Nc2ccc(OC(=O)CN3C(=O)c4cccc5cccc(c45)C3=O)cc21,-20.7%,11.2µM*,40.2,12.6µM*
CCOc1ccc(NC(=O)CSc2nnc(Cc3cccn3C)n2-c2ccc(OC)cc2)cc1,-9.1%,3.98µM*,-2.2,-1.3%
SMILES,HPGD inh,ALDH1A1 inh,PNC inhibitor,KDM4E inh
CC(C)(C)c1cnnn1-c1ccc(-c2csc(N)n2)cc1,-28.4%,17.8µM*,32.8,-12.1%
Cc1cccc(NC(=S)NC23CN4CN(CN(C4)C2)C3)c1C,/,6.9%,/,0.8%
CCOC(=O)c1ccc(S(=O)(=O)NCC(c2ccc(N(C)C)cc2)c2c[nH]c3ccccc23)cc1 (centres undefined),-16.4%,13.1%,71.4,-3.1%
CC1CCC2C(=O)N(c3ccc(S(=O)(=O)c4ccccc4)cc3)C(=O)C2C1 (centres undefined),-4.9%,1.1%,?,1.2%
CCCc1cc(=O)[nH]c(SCc2ccc(F)cc2)n1,/,/,/,6.4%
c1cc2c(cc1C(N1CCNCC1)N1CCNCC1)OCO2,-1.0%,6.6%[13.5 µM],/,/
COc1cccc(CN(Cc2cccnc2)S(=O)(=O)c2ccc(-n3cnnn3)c(C)c2)c1,-17.5%,25.1µM*,35.2,-1.6%
COC1=C(Nc2ccccc2)C(=O)c2ccccc2C1=O,10µM*,2.24µM*,?,3.9%
O=C1CN(C(=O)COC(=O)COc2ccc3c(c2)CCC3)c2ccccc2N1,14.1µM*,?,-8.2,3.4%
Cc1ccc(-n2nnc(-c3cccnc3Cl)n2)cc1,/,2.6%,/,1.8%
N#C/C(=C(/O)COc1ccccc1)c1nnc2n1CCCCC2,/,7.94µM*,/,?
COC(=O)CCCC(=O)Nc1ccc(Cl)c(Cl)c1,-13.5%,0.6%,-100.0*,10.5%
COc1ccc2[nH]cc(CCNc3cc(-c4ccccc4OC)ncn3)c2c1,/,5.5%,/,/
COc1cccc(C(=O)CN(C(=O)c2ccc(Cl)cc2Cl)N2C(=O)c3ccccc3C2=O)c1,-14.7%,15.8µM*,44.8,3.0%
CCOC(=O)C1CCCN(c2cc(NCCCO)c([N+](=O)[O-])c3nonc23)C1 (centres undefined),12.6µM*,?,?,-0.6%
CCOc1cc(C=O)cc(Cl)c1OCC(N)=O,/,7.08µM*,/,-8.3%
CCN(CC)CCCNC(=O)CN1C(=O)CSc2ccc(S(=O)(=O)N3CCOCC3)cc21,-0.9%,10.2%,-113.4*,10.8%
O=c1c(-c2cccc(Cl)c2)nc2cncnc2n1Cc1ccc(F)cc1,-6.6%,14.1%,/,/
O=C(CCc1nc(-c2ccccc2Cl)no1)NCC1CCCO1 (centres undefined),/,-8.0%,/,5.1%
Cc1ccc(S(=O)(=O)N[C@H](CO)C(=O)O)cc1,-3.5%,0.9%[13.5 µM],/,/
NC(=S)Nc1ccc(Oc2ccc(NC(N)=S)cc2)cc1,22.4µM*,28.2µM*,?,-4.6%
CC(=O)OC[C@@H]1O[C@H](CCO/N=C(\C)CCN2CCCc3nc(C)c(C)cc32)C=C[C@@H]1OC(C)=O,/,-19.9%[13.5 µM],/,/
C=CCN1C(=O)S/C(=C\c2ccc(N3CCOCC3)cc2C)C1=O,?,0.891µM*,3.7,-2.4%
O=C(/C=C/c1ccco1)Nc1cccnc1,/,28.2µM*,/,1.7%
CCOC(=O)C1(Cc2cccc(F)c2)CCN(C(=O)c2ccoc2C)CC1,/,?,/,3.0%
SMILES,HPGD inh,ALDH1A1 inh,PNC inhibitor,KDM4E inh
NC(=O)N1CCN(C(=O)c2ccco2)CC1,-13.8%,20µM*,?,-7.4%
Cn1c(=O)c2cc(S(=O)(=O)NC(C(=O)N3CCCCCC3)c3ccccc3)ccc2n(C)c1=O (centres undefined),-8.3%,3.16µM*,?,-6.0%
COc1cccc(/C=N/Nc2ncnc3scc(-c4ccccc4)c23)c1O,20µM*,3.7%,-100.7*,14.1µM*
Cc1c(NS(=O)(=O)c2ccc3c(c2)Cc2ccccc2-3)c(=O)n(-c2ccccc2)n1C,/,-3.5%,/,-2.5%
NC1=N[C@H](c2ccc(Cl)cc2)N(c2ccc(S(N)(=O)=O)cc2)C(N)=N1,0.4%,6.4%[13.5 µM],/,/
CCOc1cc(/C=C2\SC(=S)N(C(C(=O)O)c3ccccc3)C2=O)ccc1O (centres undefined),/,31.6µM*,/,1.2%
